Laboratory results from PubChem BioAssay (Tox21).
Where “and” joins values, the source holds several entries; their conditions need not be identical. Identical values can stand only once. Inconclusive results are not listed. Entries that show only a call come without a potency. Some structures have more than one record in an assay (separate samples or runs), and their calls can disagree. Calls of active or inactive are those of the source. The call rests on the fitted dose curve; in most records, active means well fitted curve in the direction sought with a large enough effect in the repeat runs; inconclusive means weak or mixed curves; inactive means no such curve, though single readings can be large; an effect the other way counts as inactive or inconclusive.

Legend:
[1] = Human pregnane X receptor (PXR) small molecule agonists, qHTS cell viability counter screen (AID 1346977); further: nearly all actives have a fitted effect of over 50% in size; further: potency means the concentration at half of the fitted maximal effect
Outline: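 Fluorescence read-out (CellTiter-Fluor) of viability in PXR-Luc HepG2 cells, multiplexed with the luciferase agonist read. Compounds in DMSO added after 5hr plating; 24hr total exposure at 37C, 5% CO2.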

[2] = Caspase-3/7 induction in HepG2 cells by small molecules, qHTS assay (AID 1346978); further: nearly all actives have a fitted effect of over 15% in size; further: potency means the concentration at half of the fitted maximal effect
Outline: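 Caspase-3/7 induction was measured by Caspase-Glo 3/7 luminescence (30 min, room temperature) after a 17 hr compound exposure of wild-type HepG2 cells seeded at 2,000 per well and pre-incubated 5 hr.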

[3] = Caspase-3/7 induction in CHO-K1 cells by small molecules, qHTS cell viability counter screen (AID 1346979); further: nearly all actives have a fitted effect of over 35% in size; further: potency means the concentration at half of the fitted maximal effect
Outline: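 CHO-K1 wt, 1,500 cells/well; 5hr pre-incubation 37C/5% CO2; compound pin transfer (DMSO); 16hr exposure; CellTiter-Fluor added, 1hr, fluorescence read.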

[4] = Caspase-3/7 induction in CHO-K1 cells by small molecules, qHTS assay (AID 1346980); further: nearly all actives have a fitted effect of over 15% in size
Outline: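 Luminescent Caspase-Glo 3/7 read (30min, room temperature) quantified apoptosis induction. Cells were wild-type CHO-K1, treated with compound for 17hr at 37 C and 5% CO2.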

[5] = Caspase-3/7 induction in HepG2 cells by small molecules, qHTS cell viability counter screen (AID 1346981); further: series mostly up to about 92 µM; nearly all actives have a fitted effect of over 30% in size
Outline: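 Counter screen for cytotoxicity: HepG2 exposed 16 hr to compounds, then CellTiter-Fluor viability signal (fluorescence, 1 hr reagent incubation).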

[6] = molecular target: Nuclear receptor subfamily 1 group I member 2 (Homo sapiens) (UniProt O75469); test: Human pregnane X receptor (PXR) small molecule agonists, qHTS assay (AID 1346982); further: nearly all actives have a fitted effect of over 35% in size; further: potency means the concentration at half of the fitted maximal effect
Outline: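 Luminescence (ONE-Glo, 30 min RT) after 24 hr compound exposure of PXR-Luc HepG2 cells; cells rested 5 hr post-plating in 5% charcoal-stripped FBS medium.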

[7] = molecular target: Nuclear receptor subfamily 1 group I member 2 (Rattus norvegicus) (UniProt Q9R1A7); test: Rat pregnane X receptor (rPXR) activation by small molecules, qHTS assay (AID 1346983); conditions: rPXR luciferase reporter cells, One-Glo luminescence, 24 h; stronger effect = higher value; further: nearly all actives have a fitted effect of over 20% in size
Outline: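 Luminescent readout (One-Glo luciferase, 30 min room temperature) followed 24 hr compound treatment at 37 C of rPXR cells plated 2,000 per well and preincubated 5hr; qHTS format with compounds delivered in DMSO.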

[8] = molecular target: Nuclear receptor subfamily 1 group I member 2 (Homo sapiens) (UniProt O75469); test: CYP3A4 induction through human pregnane X receptor (PXR) by small molecules, qHTS assay (AID 1346984); further: nearly all actives have a fitted effect of over 40% in size
Outline: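 DPX-2 reporter cells; 24h cpd, 37C; Luciferin-IPA 3uM final x3h; One-Glo 30 min RT; lumi read.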

[9] = molecular target: Nuclear receptor subfamily 1 group I member 2 (Homo sapiens) (UniProt O75469); test: Human pregnane X receptor (PXR) activation by small molecules, qHTS assay (AID 1346985); further: nearly all actives have a fitted effect of over 40% in size
Outline: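 DPX-2 cells (HepG2 co-transfected with a PXR response element and a CYP3A4-promoter luciferase construct) were seeded at 2,000 per well, rested 5 hr at 37C, then exposed to DMSO-dissolved compounds for 24 hr. Activation was read as luciferase luminescence.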

[10] = molecular target: Cytochrome P450 2D6 (Homo sapiens) (UniProt P10635); test: Cytochrome P450 Family 2 Subfamily D Member 6 (CYP2D6) small molecule antagonists: luciferase reporter qHTS assay (AID 1671196); further: nearly all actives have a fitted effect of over 50% in size; further: potency means the concentration at half of the fitted maximal effect
Outline: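 Inhibition of CYP2D6 was gauged by loss of luminescence, since light produced tracks the luciferin generated from a proluciferin substrate. A 10 min room-temperature preincubation preceded 1 h NADPH-supported turnover.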

Sequence of Nuclear receptor subfamily 1 group I member 2 (Rattus norvegicus) (Q9R1A7 whole entry, looked up): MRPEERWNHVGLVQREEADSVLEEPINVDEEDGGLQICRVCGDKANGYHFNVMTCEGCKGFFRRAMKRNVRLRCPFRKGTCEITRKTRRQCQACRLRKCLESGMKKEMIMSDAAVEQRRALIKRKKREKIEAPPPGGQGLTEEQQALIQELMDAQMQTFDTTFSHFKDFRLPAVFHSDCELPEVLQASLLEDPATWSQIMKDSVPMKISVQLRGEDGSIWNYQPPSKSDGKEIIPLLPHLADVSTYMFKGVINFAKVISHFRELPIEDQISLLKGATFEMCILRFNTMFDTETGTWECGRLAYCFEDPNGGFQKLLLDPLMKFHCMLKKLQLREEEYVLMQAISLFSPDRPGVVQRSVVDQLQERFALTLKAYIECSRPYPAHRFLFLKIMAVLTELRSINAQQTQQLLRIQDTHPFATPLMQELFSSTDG
Sequence of Cytochrome P450 2D6 (Homo sapiens) (P10635 whole entry, looked up): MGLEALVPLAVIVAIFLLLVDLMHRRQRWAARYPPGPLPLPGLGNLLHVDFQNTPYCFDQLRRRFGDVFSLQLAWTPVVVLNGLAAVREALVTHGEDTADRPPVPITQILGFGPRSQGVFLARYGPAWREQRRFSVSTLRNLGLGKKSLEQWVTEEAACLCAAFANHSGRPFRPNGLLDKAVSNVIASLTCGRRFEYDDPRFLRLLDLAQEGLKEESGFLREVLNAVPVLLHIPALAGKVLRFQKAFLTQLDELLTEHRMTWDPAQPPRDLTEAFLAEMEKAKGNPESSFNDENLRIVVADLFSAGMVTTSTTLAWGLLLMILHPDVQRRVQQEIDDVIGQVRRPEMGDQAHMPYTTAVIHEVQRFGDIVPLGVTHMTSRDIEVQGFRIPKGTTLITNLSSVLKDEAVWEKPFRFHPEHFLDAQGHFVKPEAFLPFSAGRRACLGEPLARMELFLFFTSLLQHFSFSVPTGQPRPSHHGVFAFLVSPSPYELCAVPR
Sequence of Nuclear receptor subfamily 1 group I member 2 (Homo sapiens) (O75469 whole entry, looked up): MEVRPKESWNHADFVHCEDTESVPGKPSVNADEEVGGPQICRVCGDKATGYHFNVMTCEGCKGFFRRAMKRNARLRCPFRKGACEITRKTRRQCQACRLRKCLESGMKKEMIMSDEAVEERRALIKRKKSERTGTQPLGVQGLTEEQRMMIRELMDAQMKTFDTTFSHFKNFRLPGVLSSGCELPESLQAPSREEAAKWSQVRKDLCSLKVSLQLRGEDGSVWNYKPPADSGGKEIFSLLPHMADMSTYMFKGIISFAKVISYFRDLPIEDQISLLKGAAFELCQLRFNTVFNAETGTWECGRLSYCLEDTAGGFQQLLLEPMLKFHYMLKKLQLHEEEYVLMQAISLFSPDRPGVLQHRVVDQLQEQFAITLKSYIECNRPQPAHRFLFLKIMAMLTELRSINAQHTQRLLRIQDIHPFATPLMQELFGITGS

SMILES | Potency [1] | Potency [2] | Potency [3] | outcome [4] | Potency [5] | Potency [6] | max activation [7] | Potency [8] | outcome [9] | Potency [10]
COc1ccccc1OCC(O)CO (centres undefined) | inactive | inactive | inactive | inactive | inactive |  |  |  |  | 
O=C(O)c1ccc(S(=O)(=O)N(Cl)Cl)cc1 | inactive | inactive | inactive | inactive | inactive | inactive | 4.13% (inactive) | inactive | inactive | 35.8 µM (active) and inactive
Cc1ccc(C(C)C)c(O)c1 | inactive | inactive | inactive | inactive | inactive | inactive | -2.47% (inactive) | inactive | inactive | inactive
CCNc1ccccc1 | inactive | inactive | inactive | inactive | inactive | inactive |  |  |  | inactive
CC(CCl)OP(=O)(OC(C)CCl)OC(C)CCl (centres undefined) | inactive | inactive | inactive | inactive | inactive | 36.3 µM (active) |  |  |  | inactive
COc1ccc(N)c(C)c1 | inactive | inactive | inactive | inactive | inactive | inactive |  |  |  | 8.9 µM (active) and 31.7 µM (active)
C=C(C)C(=O)OCC(C)C | 39.8 µM (active) and inactive | 55.2 µM (active) and inactive | 12.4 µM (active) and inactive | inactive | inactive | 17.5 µM (active) and inactive |  |  |  | inactive
O=S(=O)(O)c1ccccc1 | inactive | inactive | inactive | inactive | inactive |  |  |  |  | 
NCCCCCCN | inactive | inactive | 2.75 µM (active) and 19.3 µM (active) | inactive | inactive | inactive |  |  |  | 32 µM (active) and 35.6 µM (active)
C=CC[N+](C)(C)CC=C | inactive | inactive | inactive | inactive | inactive | 54.9 µM (active) and inactive |  |  |  | inactive
CCNc1cccc(C)c1 | inactive | inactive | inactive | inactive | inactive | inactive |  |  |  | inactive
CCCOC(=O)c1ccccc1 | inactive | inactive | inactive | inactive | inactive | inactive | -6.55% (inactive) | inactive | inactive | inactive
O=[N+]([O-])c1ccc2nc[nH]c2c1 | inactive | inactive | inactive | inactive | inactive | inactive |  |  |  | inactive
C=CC(C)CCCC(C)(C)O (centres undefined) | inactive | inactive | inactive | inactive | inactive | inactive |  |  |  | 31.7 µM (active)
O=C(OCC1CCC2OC2C1)C1CCC2OC2C1 (centres undefined) | inactive | inactive | inactive | inactive | inactive | inactive |  |  |  | 16.6 µM (active) and inactive
CC(=O)Oc1ccc(C)cc1 | inactive | inactive | inactive | inactive | inactive | inactive | -1.62% (inactive) | inactive | inactive | inactive
CC(=O)CC(C)(C)O | inactive | inactive | inactive | inactive | inactive | inactive |  |  |  | inactive
C[Si]1(C)O[Si](C)(C)O[Si](C)(C)O[Si](C)(C)O1 | inactive | inactive | inactive | inactive | inactive | inactive |  |  |  | inactive
CC(C)(Oc1ccc(CCNC(=O)c2ccc(Cl)cc2)cc1)C(=O)O | inactive | inactive | inactive | inactive | inactive | inactive | -0.19% (inactive) | inactive | inactive | inactive
C=Cc1ccc(C)cc1 | inactive | inactive | inactive | inactive | inactive | inactive |  |  |  | inactive
CC1(C)S[C@@H]2[C@H](NC(=O)COc3ccccc3)C(=O)N2[C@H]1C(=O)O | inactive | inactive | inactive | inactive | inactive | inactive |  |  |  | 
C=CCc1ccc(OC)c(OC)c1 | inactive | inactive | inactive | inactive | inactive | inactive |  |  |  | inactive
NCCN1CCNCC1 | inactive | inactive | inactive | inactive | inactive | inactive |  |  |  | 
CC(CCO)CC(C)(C)C (centres undefined) | inactive | inactive | inactive | inactive | inactive | inactive |  |  |  | inactive
CCCCCCCCCCCCCCCC(=O)OC(C)C | inactive | inactive | inactive | inactive | inactive | inactive | -0.875% (inactive) | inactive | inactive | inactive
CCc1ccccc1CC | inactive | inactive | inactive | inactive | inactive | inactive |  |  |  | inactive
